From PubChem BioAssay (NCATS)
Results filed as inconclusive are left out. Entries that show only a call come without a potency. Activity calls are given as the source filed them. Calls follow the shape of the dose curve; as a rule, active = well fitted inhibition curve with a large enough effect; inconclusive = small, poorly fitted or top-dose-only effect; inactive = no such curve, though single readings can be large or run the other way.
Potency is read from the fitted curve at half-maximal effect.

These compounds were tested against Tumor susceptibility gene 101 protein (Homo sapiens) (UniProt Q99816) (assay: qHTS Assay for Iinhibitors of HIV-1 Budding by Blocking the Interaction of PTAP/TSG101: Hit Validation (AID 651600; also: nearly all actives have a fitted effect of over 70% in size)). Conditions: PTAP peptide/TSG101 UEV interaction, biochemical assay; series mostly up to 57.5 µM.
Tumor susceptibility gene 101 protein (Homo sapiens), sequence (Q99816 whole entry, looked up, the tested form may be a part): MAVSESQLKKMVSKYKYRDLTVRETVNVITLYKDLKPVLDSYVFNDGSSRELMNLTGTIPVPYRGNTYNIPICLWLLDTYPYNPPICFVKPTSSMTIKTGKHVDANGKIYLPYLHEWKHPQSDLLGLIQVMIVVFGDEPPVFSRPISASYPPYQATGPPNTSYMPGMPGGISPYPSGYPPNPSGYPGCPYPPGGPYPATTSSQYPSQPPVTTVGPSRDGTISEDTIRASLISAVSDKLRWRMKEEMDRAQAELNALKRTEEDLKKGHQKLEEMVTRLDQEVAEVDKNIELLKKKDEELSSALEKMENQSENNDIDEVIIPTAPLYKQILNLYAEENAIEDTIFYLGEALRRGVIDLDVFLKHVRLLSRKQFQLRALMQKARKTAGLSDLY
How it was run: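 FITC-PTAP peptide (50 nM final) binding to Tsg101 binding domain (10 uM final) was measured by polarization after 20 min at r.t. with compounds, in 10 mM HEPES pH 7.5 buffer with 0.15 M NaCl and 0.01% Tween 20.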
With CCCN1CCCc2cc(CN)ccc21 the Potency was “inactive”.
CCc1c(C)sc(NC(=O)c2ccccc2[N+](=O)[O-])c1C(N)=O was tested, and the Potency was “inactive”.
For CCCN1CCN(S(=O)(=O)c2cn(C)nc2C)CC1, the Potency was “inactive”.
COc1cc(OC)c(N(C)C(=O)c2sc3nc4n(c(=O)c3c2C)CCCC4)cc1Cl was tested, and the Potency was “inactive”.
In the case of CCCCCCCCOc1ccc(C2OC34CCCCC3C(C#N)(C#N)C2(C#N)C(=N)O4)cc1 (centres undefined), the Potency is reported as “inactive”.
For O=C1C=CC(=O)c2c(O)c(CO)c(CO)c(O)c21, the Potency was “inactive”.
With CCC(=O)Oc1ccc2c(c1)O/C(=C\c1ccco1)C2=O the Potency was 16.3 µM (active).
With O=C(Nc1nc2c(s1)CN(Cc1ccccc1)CC2)c1cccc(S(=O)(=O)N2CCc3ccccc32)c1 the Potency was “inactive”.
For COc1ccc(C2C(C(=O)c3cccs3)=C(O)C(=O)N2c2nncs2)cc1 (centres undefined), the Potency was 20.6 µM (active).
O=c1[nH]c(=O)n(-c2cc(Br)c(O)c(Br)c2)cc1Br was tested, and the Potency was “inactive”.
For CCOc1ccc(N(CC(=O)NCc2ccc(F)cc2)S(=O)(=O)c2c(C)noc2C)cc1, the Potency was “inactive”.
With CCCCCOc1ccc(/C=c2\sc3nc(=O)c(-c4ccccc4)nn3c2=O)cc1OC the Potency was “inactive”.
In the case of Cc1ccc(C2C=C(c3ccccc3)Nc3nc(NS(=O)(=O)c4ccccc4)nn32)cc1 (centres undefined), the Potency is reported as “inactive”.
In the case of Cn1c(=O)c(NCCc2ccccc2)c2c3c(cccc31)C(=O)c1ccccc1-2, the Potency is reported as 2.59 µM (active).
O=[N+]([O-])c1cc(Cl)c2cccnc2c1O was tested, and the Potency was “inactive”.
O=C1/C(=N\S(=O)(=O)c2cccs2)C([n+]2cccc(Cc3ccccc3)c2)=C([O-])c2ccccc21 was tested, and the Potency was 16.3 µM (active).
For CCCCCCn1c(=O)[nH]c2nc3cc(N)ccc3nc2c1=O, the Potency was 14.6 µM (active).
With c1ccc2c(c1)CCCN2Cc1nnnn1CC1CCCO1 (centres undefined) the Potency was “inactive”.
For Cn1c(=O)c2[nH]c(COc3ccccc3)nc2n(C)c1=O, the Potency was “inactive”.
For COc1ccc(C2C(C(=O)c3cccs3)=C(O)C(=O)N2c2nnc(C)s2)cc1OC (centres undefined), the Potency was 6.51 µM (active).
N#CC(C(=O)NC1CC1)c1nc2ccccc2nc1N1CCCC1 (centres undefined) was tested, and the Potency was “inactive”.
With CCN1CCN(Cc2ccc(NC(=O)Nc3ccccc3OC)cc2)CC1 the Potency was “inactive”.
With Nc1cnccc1C(=O)O the Potency was 20.6 µM (active).
With CCOc1ccc(S(=O)(=O)N2CCc3cc(OC)c(OC)cc3C2)cc1 the Potency was “inactive”.
